Compound activity from PubChem.
HCMV inh: blocks human cytomegalovirus replication | HFF cells, HCMV-luciferase reporter, 72 h; active compounds read low | activity change, negative = inhibition, % at 57.5 µM | hit rate 4.5% among 410,000; in the data active = activity change below about -60%; inconclusive = no clear call, values can overlap the other calls; inactive = above about -39%
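Two compound doses tested in HFFs infected with HCMV-luciferase, MOI 1 PFU/cell, 72 h at 37C. Lysate luminescence read with OneGlo; data normalized against buffer-only and 10uM Salinomycin inhibitor controls.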
HCV inhibitor: inhibitors of hepatitis C virus infection; Huh7.5.1 HCVcc-Cre infection, luciferase reporter, 44 h; Potency, µM (top dose mostly 41.8 µM), actives largely listed as inhibitors; hit rate 3.4% among 340,000; AID 651820
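Compounds are dispensed onto cells plated 4 h earlier at 1,000 per well, with HCVcc-Cre virus (about 0.5 moi) added next. Following 44 h of culture, luminescent signal is measured for 15 sec after 15 min with substrate at room temperature.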
Pf growth 48h: P. falciparum growth inhibition at 48 hours (one generation); P. falciparum luciferase growth in erythrocytes, 48 h; Potency, µM (highest dose often 28.7 µM), most hits filed as inhibitors; hit rate 5.9% among 310,000
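Growth was read as firefly luciferase luminescence after a 48 h, 37 C, 5% CO2 exposure of compounds to reporter-bearing P. falciparum cultures (0.1% parasitemia, 2% hematocrit final) in Albumax-supplemented RPMI 1640.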
Pf growth 96h: P. falciparum growth inhibition at 96 hour, primary screen for plastid delayed-death inhibitors | P. falciparum luciferase reporter growth, 96 h | hit rate 6.9% among 320,000 | Potency, µM (highest dose often 28.7 µM), hits mostly inhibitors
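Two parasite generations (96 h, 37 C, 5% CO2) of compound exposure in infected erythrocytes (0.05% parasitemia, 2% hematocrit). Luciferase-reporter P. falciparum; decreased luminescence indicates inhibited growth, aimed at apicoplast-acting delayed death.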
A number is an active result; 0 = inactive; ? = inconclusive; - = no result given. A selection: hits, their analogues and other compounds. The true share with any hit is near 13%. Unless noted, calls follow the shape of the dose curve; as a rule, active = well fitted inhibition curve with a large enough effect; inconclusive = small, poorly fitted or top-dose-only effect, or another doubt; inactive = no such curve, though single readings can be large or run the other way.

SMILES	HCMV inh	HCV inhibitor	Pf growth 48h	Pf growth 96h
COc1ccccc1NS(=O)(=O)c1cccc(C(=O)NCC(c2ccco2)N2CCCC2)c1 (configuration not stated)	0	?	12µM	15µM
Cc1c(NC(=O)c2sc3ccccc3c2Cl)cccc1-c1nc2ccccc2o1	0	-	-	-
CC(C)Nc1nc2ccccc2c(=O)[nH]1	0	0	0	10µM
Cc1cccc(N(C)C(=O)C2CCN(S(=O)(=O)c3cccc4nonc34)CC2)c1	0	-	-	-
COc1ccccc1-c1nc(SCC(=O)NCc2ccccc2)c2c(=O)n(C)c(=O)n(C)c2n1	0	-	-	-
CCOCCCNC(=O)C(c1ccc(Cl)cc1)N(Cc1cccs1)C(=O)c1ccc(NC(C)=O)cc1 (configuration not stated)	0	-	-	-
COc1ccc(-n2nnnc2C(CCc2ccccc2)N2CCC(n3c(=O)[nH]c4ccccc43)CC2)cc1 (configuration not stated)	-95	-	-	-
COc1ccccc1CN1CCCCC1c1cccnc1 (configuration not stated)	-86	0	0	-
Cc1ccc(NC(=O)Cn2c(=O)n(Cc3ccccc3)c(=O)c3c2c2cc(C)ccc2n3C)cc1	0	-	-	-
COc1ccc(C(=O)n2nc(-c3cccnc3)nc2NCc2ccccc2)cc1OC	0	-	-	-
CCCNC(=O)/C=C/c1ccc(C(C)C)cc1	0	0	?	13.1µM
COC(=O)[C@@]12CCCCN1[C@H](c1ccc(-c3ccc(F)cc3)cc1)[C@H]1C(=O)N(C)C(=O)[C@H]12	0	0	-	-
CCOc1ccccc1CNC(=O)CN1C(=O)CCc2cc(S(=O)(=O)N3CCCCC3)ccc21	0	-	-	-
Cc1ccc(OCCSc2nc3ccccc3n2CCC(=O)O)cc1C	0	-	-	-
CCOc1ccc2nc3cc(N)ccc3c(N)c2c1	-	-	0.757µM	0.849µM
CCOC(=O)c1ccn(-c2nc(-c3cccc(OC)c3)cc(C(F)(F)F)n2)n1	0	-	-	-
COc1ccc(Cn2c(=O)c3oc4ccccc4c3n(Cc3cccc(C(F)(F)F)c3)c2=O)cc1	0	-	-	-
CCn1c(SCC(=O)N2CCc3ccccc32)nnc1-c1c[nH]c2ccccc12	?	0	9.3µM	-
c1ccc(CCn2nnnc2C(c2cccnc2)N2CCN(c3ccccc3)CC2)cc1 (configuration not stated)	-64.2	0	?	0
COc1ccc(CN(C)Cc2ccccc2)c(OC)c1OC	0	0	0	0
CSc1cccc(NC(=O)Cn2ncn3c(cc4ccccc43)c2=O)c1	0	-	-	-
CCC(C)C(NC(=O)c1ccccc1NC(=O)c1ccco1)C(=O)NNC(=O)c1ccc(OC)cc1 (configuration not stated)	0	?	9.3µM	8.3µM
CCCC(=O)NC(=S)Nc1ccccc1N1CCOCC1	0	0	0	10µM
CC(C)N(Cc1ccccc1)C(=O)Cn1ncc2c3ccccc3n(Cc3ccccc3)c2c1=O	0	-	-	-
O=C(NC(=S)Nc1ccc(N2CCOCC2)c(Cl)c1)c1cccs1	0	0	?	2.3µM
SMILES	HCMV inh	HCV inhibitor	Pf growth 48h	Pf growth 96h
Cc1ccc(/C=C/c2onc(C)c2S(=O)(=O)N2CCC(C(=O)N3CCOc4ccc(C)cc43)CC2)cc1	0	-	-	-
COc1ccc(-n2nnnc2C(CCSC)N2CCC(n3c(=O)[nH]c4ccccc43)CC2)cc1 (configuration not stated)	0	-	-	-
COc1ccc(S(=O)(=O)c2nnn(-c3ccccc3F)c2C)cc1	0	-	-	-
C/C(=N\Nc1ccc(Cl)cc1)c1ccccn1	0	-	-	0
C=CCN(CC=C)C(=S)NCCc1ccc(OC)c(OC)c1	0	?	13µM	?
Cc1ccc2c(c1)-c1c(ssc1=S)C(C)(C)N2C(=O)c1ccco1	?	0	0.93µM	0
COc1ccc(CCN(Cc2cc3ccc(C)cc3[nH]c2=O)C(C)=O)cc1OC	0	0	2.33µM	0
CC(C)OCCCn1c(=O)c2ccccc2n2c(CCC(=O)N3CCN(c4ccccn4)CC3)nnc12	0	?	?	0
CCCCN1C(=O)C(CC(=O)NCCCCc2ccccc2)CC(C(=O)N2CCCCCC2)=C1C (configuration not stated)	0	-	-	-
O=C(NCc1ccccc1)C(=O)Nc1nc(C23CC4CC(CC(C4)C2)C3)cs1	0	?	?	0
Cc1cc(NC(=O)CCCS(=O)(=O)c2nc(-c3cccs3)cc(C(F)(F)F)n2)no1	0	11.2µM	?	0
CCOc1ccc2nc(N3CCC(C(=O)NCCCN4CCOCC4)CC3)sc2c1	0	?	0	0
OC1(c2ccc(Br)cc2)CCNCC1	0	?	0	-
Cc1ccc(N2CCN(c3ccc(C)cc3)C2c2cccnc2)cc1	0	?	-	1.3µM
